Rows were chosen to be rich in hits. Some 9.4% of all compounds tested hit in one or more screens of this group.
IMPase Li cell: qHTS Assay for Identifying the Cell-Membrane Permeable IMPase Inhibitors: Potentiation with Lithium | CHO-M1 cells, IP1 TR-FRET (IP-One), carbachol + lithium | Potency, µM (highest dose often 59.4 µM), for inactives: at the highest dose activity, negative = IMPase inhibition, most hits filed as inhibitors | hit rate 0.35% among 210,000;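 also: IP1 builds up when IMPase is blocked and the TR-FRET signal falls; potency is read from the fitted curve at half-maximal effect; plate controls were basal vehicle for no effect and high inhibitor control for full effect; nearly all actives have a fitted effect of over 50% in size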
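Lithium-sensitised IP1 accumulation assay; M1-expressing CHO cells treated 30 min at 37C with compound. Competitive antibody detection by time-resolved FRET followed a 10 min room-temperature lysis step.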
HTT ATP protect: qHTS Multiplex Assay to Identify Dual Action Probes in a Cell Model of Huntington: Cytoprotection (ATP). PC12 HTT-Q103 induced, cytoprotection, ATP luminescence, 40 h. Potency, µM (series often up to 56.4 µM), for inactives: cytoprotection (ATP increase), most hits filed as activators. hit rate 0.14% among 230,000; also: potency is read from the fitted curve at half-maximal effect; % of control where 0% means no effect; nearly all actives have a fitted effect of over 45% in size
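Readout: ATPlite luminescence (ATP level). Model: stable PC12, inducible Htt exon1 Q103-GFP. Inducer: tebufenozide, 100 nM final. Compounds: dose series. No G418 in medium.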
IMPase inh: qHTS Assay for Identifying the Cell-Membrane Permeable IMPase Inhibitors. Inositol monophosphatase 1 (Rattus norvegicus), P97697. CHO-M1 cells, IP1 accumulation, HTRF TR-FRET ratio. inhibition (IP1 accumulation), % at 46.1 µM. 120,000 tested, under 10 active; active = well fitted curve in the direction sought with a large enough effect in the signal ratio, not every such curve was filed as active; inconclusive = small, poorly fitted or top-dose-only effect, or a change in a side signal; inactive = no such curve, though single readings can be large or run the other way; the % refers to the signal ratio;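 also: cells stimulated with carbachol in lithium chloride buffer; plate controls were DMSO basal wells for no effect and reference inhibitor wells for full effect; higher means more IMPase inhibition seen as more IP1 and lower FRET ratio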
Target sequence (P97697 whole entry, looked up): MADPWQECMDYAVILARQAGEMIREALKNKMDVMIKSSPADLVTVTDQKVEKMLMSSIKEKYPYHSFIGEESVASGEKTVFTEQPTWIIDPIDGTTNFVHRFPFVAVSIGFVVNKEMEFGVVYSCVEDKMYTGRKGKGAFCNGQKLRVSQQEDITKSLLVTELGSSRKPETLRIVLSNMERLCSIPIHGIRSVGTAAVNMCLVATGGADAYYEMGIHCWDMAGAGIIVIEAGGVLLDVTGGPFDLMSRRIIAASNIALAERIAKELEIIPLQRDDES
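Carbachol-driven Gq signalling in CHO-M1 cells (2000/well) generates IP1. Compounds that block IMPase raise IP1 and so reduce the FRET signal from Eu-anti-IP1 and d2-IP1 after a 10 min room-temperature lysis.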
ALDH1A1 inh: qHTS Assay for Inhibitors of Aldehyde Dehydrogenase 1 (ALDH1A1). Aldehyde dehydrogenase 1A1 (Homo sapiens), P00352. Purified ALDH1A1, NADH fluorescence, propionaldehyde substrate. Potency, µM (series often up to 75.3 µM), inactives show top-dose activity, negative = inhibition, hits mostly inhibitors. hit rate 7.3% among 220,000. AID 1030, 2008; active = well fitted inhibition curve with a large enough effect, not every such curve was filed as active; inconclusive = small, poorly fitted or top-dose-only effect, or another doubt; inactive = no such curve, though single readings can be large or run the other way;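 also: potency is read from the fitted curve at half-maximal effect; plate controls were no enzyme wells and a reference inhibitor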
HTT aggregate: qHTS Multiplex Assay to Identify Dual Action Probes in a Cell Model of Huntington: Aggregate Formation (GFP). PC12 HttQ103-GFP aggregates, Acumen cytometry, 40 h. Potency, µM (series often up to 46.1 µM), for the others: at the top dose activity change, negative = inhibition, usual class: inhibitors. hit rate 1.1% among 220,000; also: potency is read from the fitted curve at half-maximal effect; % is scaled to controls: 0 for no effect and ±100 for the full control effect; nearly all actives have a fitted effect of over 60% in size
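PC12 cells stably carrying ecdysone-inducible HTT exon 1 Q103–GFP were induced with tebufenozide (100 nM final) and treated with library compounds in titration. GFP aggregates in lysates were counted by laser scanning cytometry.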
HPGD inh: qHTS Assay for Inhibitors of HPGD (15-Hydroxyprostaglandin Dehydrogenase). 15-hydroxyprostaglandin dehydrogenase [NAD(+)] (Homo sapiens), P15428. purified HPGD, NADH fluorescence kinetic, PGE2 substrate. Potency, µM, inactives show at the top dose activity change, negative = inhibition, usual class: inhibitors. hit rate 4.3% among 150,000; active = well fitted inhibition curve with a large enough effect, not every such curve was filed as active; inconclusive = small, poorly fitted or top-dose-only effect, or another doubt; inactive = no such curve, though single readings can be large or run the other way; also: potency is read from the fitted curve at half-maximal effect; % is scaled to controls: 0 for no effect and ±100 for the full control effect
Target sequence (P15428 whole entry, looked up): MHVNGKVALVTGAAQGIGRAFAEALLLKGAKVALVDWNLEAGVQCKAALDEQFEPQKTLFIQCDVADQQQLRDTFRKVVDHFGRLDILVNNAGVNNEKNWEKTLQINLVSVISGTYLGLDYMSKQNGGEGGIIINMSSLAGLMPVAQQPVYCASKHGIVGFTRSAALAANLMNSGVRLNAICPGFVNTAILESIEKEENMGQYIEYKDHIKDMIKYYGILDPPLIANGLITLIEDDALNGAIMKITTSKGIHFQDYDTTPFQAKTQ
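20 nM HPGD preincubated 15 min at room temperature with compound in 50 mM Tris-HCl pH 8, 0.01% Tween 20. Started with 1 mM NAD+ and 30 uM prostaglandin E2; NADH fluorescence (360/450 nm) read 5 times over 30-s intervals, last minus first.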
An asterisk follows results filed as active; ? = inconclusive; . = no result given; [ ] = remark or other dose. Unless noted, calls follow the shape of the dose curve; as a rule, active = well fitted curve in the direction sought with a large enough effect; inconclusive = small, poorly fitted or top-dose-only effect, or another doubt; inactive = no such curve, though single readings can be large; an effect the other way counts as inactive or inconclusive.

SMILES	IMPase Li cell	HTT ATP protect	IMPase inh	ALDH1A1 inh	HTT aggregate	HPGD inh
Cc1ccc(S(=O)(=O)Cn2nnnc2CN2CCCC3(CCCCC3)C2)cc1	11%	13%[10 µM]	7	16µM*	?	-13%
CN(C)CCCNCCCN	-3%	-83%	.	-1%	.	-9%
COc1ccc(N2CCN(C(=O)C(C)(C)Oc3ccc(Cl)cc3)CC2)cc1	48%[38.3 µM]	11%[10 µM]	9	10µM*	?	-14%
NC(=O)n1c(O)c(C(=O)c2cccs2)c2cc(Cl)ccc21	.	.	.	.	11µM*	.
COc1ccc(Cl)c(N2CCN(CCCNC(=O)Nc3ccc(C)cc3)CC2)c1	34%[38.3 µM]	-35%	11	-11%	35µM*	-2%
CCC(C(=O)Nc1cc(C)ccc1OC)n1nnc(C(=O)OC)c1C(=O)OC (stereo not drawn)	.	.	6	.	.	.
Cc1ccc(C)c(/C(O)=C2/C(=O)C(=O)N(CCN3CCOCC3)C2c2ccco2)c1 (stereo not drawn)	-14%[38.3 µM]	9%[10 µM]	-6	10µM*	-6%	?
CO/N=C/CC(=O)c1cnc(-c2ccc(Cl)cc2)s1	-7%	-63%	.	3.2µM*	13%	.
Cc1nn(CC(O)CN2c3ccccc3Sc3ccccc32)c(C)c1Br (stereo not drawn)	13%[38.3 µM]	18%[10 µM]	9	7%	-21%	-9%
COC(=O)c1c(NC(=O)CC2SC(N)=NC2=O)sc2c1CCC(C)C2 (stereo not drawn)	-6%	16%[10 µM]	.	13µM*	12%	-2%
COC(=O)[C@@H]1CC[C@H](C)[C@@H](c2ccc(C)cc2)N1C(=O)c1ccc(/C=N\O[C@@H](C)c2cn([C@H]3COC[C@H]3O)nn2)cc1	.	-33%[10 µM]	.	0%[13.5 µM]	.	.
C=C(C)C(O)/C=C/c1ccc(C(F)(F)F)cc1 (stereo not drawn)	16%	?	.	-5%	.	-1%
COc1ccccc1CNC(=O)CSc1ccc(Br)cc1	14%	-6%[10 µM]	.	-19%	-11%	28µM*
CN1C(=O)SC(Nc2cccc3ccccc23)C1=O (stereo not drawn)	1%	10%[1.9 µM]	3	28µM*	-9%	-21%
O=C(CCSc1nc(-c2ccco2)cc(C(F)(F)F)n1)Nc1cccc(O)c1	.	.	3	.	.	.
COc1cc2c(cc1OC)C(C1C(=O)CCCC1=O)N(C(=O)CCl)CC2 (stereo not drawn)	0%	2%[10 µM]	.	?	8%	-8%
Cc1ccc(S(=O)(=O)c2c(N)n(Cc3ccco3)c3nc4ccccc4nc23)cc1C	30%[38.3 µM]	-11%	-8	?	13µM*	?
S=C(c1ccc(-c2ccc(Br)cc2)o1)N1CCOCC1	.	-5%[10 µM]	.	.	10%[9.22 µM]	.
CC(=O)/C=C/c1ccc(C)o1	-2%	11%	.	?	21%	.
COc1ccc(CCC(=O)c2c(O)cc(O[C@@H]3O[C@H](CO)[C@@H](O)[C@H](O)[C@H]3O[C@@H]3O[C@@H](C)[C@H](O)[C@@H](O)[C@H]3O)cc2O)cc1O	-14%	-15%	.	?	.	-3%
Cc1cccc(C(=O)NC(=S)Nc2ccc(S(=O)(=O)N3CCN(C)CC3)cc2)c1	43%[38.3 µM]	-17%	8	?	-3%	-10%
CCOC(=O)c1sc(NC(=O)CSc2n[nH]c(-c3ccc(Cl)cc3Cl)n2)c(C#N)c1C	10%[38.3 µM]	-66%	5	-11%	13µM*	-12%
COc1c(OC)c2occc2c2oc(=O)ccc12	2%	-17%	.	?	.	-26%
COc1cccc(C(=O)Nc2nc(-c3ccncc3)cs2)c1	-7%	-25%	.	20µM*	3%	.
CCC(=O)NC(=S)NNC(=O)c1ccc(OC)cc1	-9%[38.3 µM]	?	9	40µM*	?	-29%
Nc1nc(Cl)nc2c1ncn2[C@@H]1O[C@H](COP(=O)(O)OP(=O)(O)OP(=O)(O)O)[C@H](O)[C@H]1O	5%	.	.	-5%	.	-5%
C(=N\Nc1nc(-c2cccnc2)nc2ccccc12)/c1ccccc1	.	-9%[10 µM]	.	.	-10%[9.22 µM]	.
CCCOc1ccc(C(=O)Nc2c(C(=O)c3ccc(C)cc3)oc3ccccc23)cc1	.	.	-22	.	.	.
Cc1ccc(-n2ncc3c(NCc4ccco4)ncnc32)c(C)c1	27%[38.3 µM]	13%[10 µM]	1	-2%	-17%	3.5µM*

Screening results: PubChem, National Center for Advancing Translational Sciences (NCATS)
